Results filed as inconclusive are left out. Calls of active or inactive are those of the source. Calls follow the shape of the dose curve; as a rule, active = well fitted inhibition curve with a large enough effect; inconclusive = small, poorly fitted or top-dose-only effect; inactive = flat fitted curve, though single readings scatter.
Experiments:
Test in all cases: qHTS profiling for inhibitors of Plasmodium falciparum proliferation (AID 504749); also: nearly all actives have a fitted effect of over 60% in size
Conditions in all cases: P. falciparum in erythrocytes, SYBR Green DNA, 72 h; series mostly up to 28.7 µM
CP211 = test system: CP211
In short: (§1)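 Readout was DNA-dye fluorescence from lysed cultures, ex 485/em 535 nm. Parasitized red cells had grown 72 h with compound; data scaled between 0.29 uM artemisinin and DMSO wells and corrected using vehicle-only plates.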

CP215 = test system: CP215
In short: as §1

CP217 = test system: CP217
In short: as §1

CP237 = test system: CP237
In short: as §1

CP238 = test system: CP238
In short: as §1

CP247 = test system: CP247
In short: as §1

CP250 = test system: CP250
In short: as §1

CP252 = test system: CP252
In short: as §1

CP256 = test system: CP256
In short: as §1

CP260 = test system: CP260
In short: as §1

CP262 = test system: CP262
In short: as §1

CP265 = test system: CP265
In short: as §1

CP266 = test system: CP266
In short: as §1

CP268 = test system: CP268
In short: as §1

CP269 = test system: CP269
In short: as §1

CP286 = test system: CP286
In short: as §1

CP291 = test system: CP291
In short: as §1

CP305 = test system: CP305
In short: as §1

CP315 = test system: CP315
In short: as §1

CP297 = test system: CP297
In short: as §1

Measured: Potency
Potency is read from the fitted curve at half-maximal effect.

CC1=C(/C=C/C(C)=C/C=C/C(C)=C/C(=O)O)C(C)(C)CCC1
not listed: CP297
inactive: all other assays above

O=C1NC(=O)[C@@]2(CCOc3ccc(F)cc32)N1
not listed: CP266
inactive: all other assays above

Nc1ncnc2c1ncn2[C@@H]1O[C@H](CO)[C@@H](O)[C@H]1O
not listed: CP297
inactive: all other assays above

CCCCN1CCCC[C@H]1C(=O)Nc1c(C)cccc1C
active: CP237 8.91 µM
not listed: CP265 | CP291
inactive: all other assays above

CCOC(CN1CCN(CC(C)C(=O)c2ccccc2)CC1)c1ccccc1 (stereo not given)
not listed: CP237 | CP247 | CP265 | CP297
inactive: all other assays above

CC(O)CN(CCN(CC(C)O)CC(C)O)CC(C)O (stereo not given)
not listed: CP266
inactive: all other assays above

CC(C)(C)NCC(O)COc1ccc(NC(=O)NC2CCCCC2)cc1 (stereo not given)
not listed: CP247
inactive: all other assays above

C[C@H]1O[C@@H](n2cc(F)c(=O)[nH]c2=O)[C@H](O)[C@@H]1O
not listed: CP266
inactive: all other assays above

COc1ccc(Cl)cc1C(=O)NCCc1ccc(S(=O)(=O)NC(=O)NC2CCCCC2)cc1
not listed: CP215
inactive: all other assays above

O=C(O)c1ccccn1
not listed: CP215
inactive: all other assays above

Cn1c(=O)c2c(ncn2CC2OCCO2)n(C)c1=O
not listed: CP297
inactive: all other assays above

O=C1c2c(O)cccc2Cc2cccc(O)c21
not listed: CP291
inactive: all other assays above

CCCCN(CCCC)CCCOC(=O)c1ccc(N)cc1
not listed: CP265
inactive: all other assays above

CC(C(O)c1ccc(O)cc1)N1CCC(Cc2ccccc2)CC1 (stereo not given)
active: CP237 8.91 µM | CP268 15.1 µM | CP269 12 µM | CP291 16.9 µM | CP305 15.1 µM

Cc1ccc(C(C)C)cc2c(C)ccc1-2
not listed: CP215
inactive: all other assays above

CN1CCC[C@@H]1Cc1c[nH]c2ccc(CCS(=O)(=O)c3ccccc3)cc12
inactive: CP252 | CP262 | CP266 | CP269 | CP305 | CP315

O=Cc1ccccc1C=O
not listed: CP215
inactive: all other assays above

CNCCCC1c2ccccc2C=Cc2ccccc21
not listed: CP215 | CP217 | CP238 | CP256 | CP265 | CP269
inactive: all other assays above

Oc1ccc(C(O)CNCCCCCCNCC(O)c2ccc(O)c(O)c2)cc1O (stereo not given)
inactive: CP262
active: CP247 11.2 µM | CP260 7.94 µM | CP286 7.08 µM

Cc1c(O)cccc1C(=O)N[C@@H](CSc1ccccc1)[C@H](O)CN1C[C@H]2CCCC[C@H]2C[C@H]1C(=O)NC(C)(C)C
inactive: CP211 | CP250 | CP262 | CP266 | CP305

CC(C)(C)C(=O)C(Oc1ccc(Cl)cc1)n1ccnc1 (stereo not given)
active: CP217 10 µM | CP237 7.08 µM | CP297 16.9 µM
inactive: CP256 | CP262 | CP266

CN1CCN(C2Cc3ccccc3Sc3ccc(Cl)cc32)CC1 (stereo not given)
not listed: CP215 | CP217 | CP237 | CP260 | CP268 | CP286 | CP297
inactive: all other assays above

CCN(CC)CCNC(=O)c1c(C)[nH]c(/C=C2\C(=O)Nc3ccc(F)cc32)c1C
active: CP211 10.7 µM | CP217 11.2 µM | CP237 8.91 µM | CP238 7.94 µM | CP247 10 µM | CP250 14.1 µM | CP252 7.94 µM | CP256 11.2 µM | CP260 7.08 µM | CP269 5.36 µM | CP286 11.2 µM | CP315 10.7 µM

NC(=O)N/N=C/c1ccc([N+](=O)[O-])o1
inactive: CP211 | CP266 | CP315
active: CP237 10 µM | CP260 10 µM | CP265 8.91 µM

CSc1ccc2c(c1)N(CCC1CCCCN1C)c1ccccc1S2 (stereo not given)
active: CP237 10 µM | CP260 7.94 µM | CP269 10.7 µM | CP286 11.2 µM
inactive: CP211 | CP266

CC(C)(C)C(=O)NCCCC(=O)O
active: CP291 12 µM
not listed: CP211 | CP260
inactive: all other assays above

OCc1cc(C(O)CNCCCCCCOCCCCc2ccccc2)ccc1O (stereo not given)
not listed: CP211 | CP215 | CP237 | CP256 | CP260 | CP262 | CP286
inactive: all other assays above

Cc1ccc2nc(N)[nH]c(=O)c2c1Sc1ccncc1
active: CP250 2.24 µM | CP252 1.58 µM | CP256 10 µM | CP260 11.2 µM | CP265 10 µM | CP286 2.82 µM
inactive: CP266 | CP297 | CP315

CNC(=O)Oc1ccc2c(c1)[C@]1(C)CCN(C)[C@@H]1N2C
inactive: CP315
active: CP237 4.47 µM | CP238 1.78 µM | CP247 1.58 µM | CP250 1.58 µM | CP252 1.78 µM | CP256 2 µM | CP260 8.91 µM | CP265 1.58 µM | CP286 7.08 µM

CC(CN1c2ccccc2Sc2ccccc21)N(C)C (stereo not given)
not listed: CP215 | CP237 | CP260 | CP265 | CP305 | CP297
inactive: all other assays above

CN(C)CCCN1c2ccccc2Sc2ccc(Cl)cc21
inactive: CP247 | CP256 | CP262 | CP266 | CP315
active: CP215 15.1 µM | CP286 12.6 µM

[Cl][In]([Cl])[Cl]
inactive: CP211 | CP238 | CP252 | CP262 | CP315

CCN(CC)CCNC(C(=O)OCCC(C)C)c1ccccc1 (stereo not given)
inactive: CP211 | CP247 | CP250 | CP262 | CP266 | CP315
active: CP237 3.16 µM | CP265 8.91 µM

CC1(C)OC(=O)NC1=O
not listed: CP215 | CP260
inactive: all other assays above

CN1CCCCC1CCN1c2ccccc2Sc2ccc(S(C)=O)cc21 (stereo not given)
active: CP215 15.1 µM
inactive: CP217 | CP247 | CP252 | CP262 | CP266 | CP297 | CP315

CSc1ccc2c(c1)C(N1CCN(C)CC1)Cc1ccccc1S2 (stereo not given)
active: CP260 10 µM
inactive: CP250 | CP256 | CP262 | CP265 | CP266 | CP315
